DRD3 agonist: agonists of human D3 dopamine receptor. AID 652048. P35462. D3R DiscoveRx beta-arrestin cells, luminescence, 90 min. 410,000 compounds, 0.58% hits. max activation, %; in the data active means max activation above about 30%; further: 0% is about no effect
Target sequence (P35462 whole entry, looked up): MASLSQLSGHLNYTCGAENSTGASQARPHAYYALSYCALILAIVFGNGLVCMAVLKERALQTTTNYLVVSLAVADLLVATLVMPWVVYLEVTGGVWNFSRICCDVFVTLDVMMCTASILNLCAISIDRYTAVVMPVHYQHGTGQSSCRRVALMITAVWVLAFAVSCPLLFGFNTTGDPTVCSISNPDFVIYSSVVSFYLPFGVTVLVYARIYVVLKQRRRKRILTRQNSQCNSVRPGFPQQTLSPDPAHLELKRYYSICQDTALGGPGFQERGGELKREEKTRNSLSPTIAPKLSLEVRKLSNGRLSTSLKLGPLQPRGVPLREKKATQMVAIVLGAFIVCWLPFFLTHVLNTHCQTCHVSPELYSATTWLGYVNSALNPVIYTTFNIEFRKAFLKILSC
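Cells at 1500/well, incubated overnight, then treated with pinned compounds (dopamine as control) for 90 min at 37 degrees C. DiscoveRx reagent added for 30 - 60 minutes at room temperature; luminescence read.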
D3 antag: blocks the human D3 dopamine receptor; 360,000 compounds, 2.5% hits; max response, negative = inhibition, %; P35462; D3R cells, DiscoveRx beta-arrestin luminescence, antagonist mode; active compounds read low; in the data active means max response below about -50%; inconclusive means no clear call, values can overlap the other calls; further: on the % scale 0 is the no-effect control and ±100 the full control effect
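Cells expressing the human receptor were seeded at 1500 cells/well, incubated overnight at 37 degrees C in 5% CO2, then exposed to library compounds with dopamine controls for 90 minutes at 37 degrees C before luminescent detection.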
ATXN2 expr inh: reduces ATXN2 reporter expression in HEK-293 cells; HEK-293 ATXN2-luciferase reporter, luminescence, 24 h; Potency, µM (top dose mostly 57 µM), inactives show at the highest dose activity change, negative = inhibition, actives largely listed as inhibitors; 360,000 compounds, 0.72% hits; further: potency means the concentration at half of the fitted maximal effect; on the % scale 0 is the no-effect control and ±100 the full control effect; nearly all actives have a fitted effect of over 55% in size
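ATXN2-luciferase reporter cells (luciferase flanked by upstream and downstream ATXN2 gene portions) were treated 24 h at 37 °C with compounds at up to 57 uM. SteadyGlo luminescence gave expression; GF-AFC fluorescence gave viability.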
TGFb inhibitor: TGF-b pathway inhibition | HepG2 CAGA-GFP TGF-b/SMAD3 reporter, GFP fluorescence, 18 h; TGF-beta stimulated, 500 pg/mL final | Potency, µM (titrated, usually from 46.1 µM), for the others: at the top dose activity, negative = inhibition, hits mostly inhibitors | 410,000 compounds, 1.2% hits; further: potency means the concentration at half of the fitted maximal effect; on the % scale 0 is the no-effect control and ±100 the full control effect; nearly all actives have a fitted effect of over 65% in size
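Inhibition was scored as loss of TGF-beta-induced (500 pg/mL final, 18 hours, 37 degrees C) GFP in HEPG2 cells carrying a CAGA-GFP reporter, in DMEM with 1% FBS. Well GFP was summed per cell; Activity was normalised to unstimulated and stimulated DMSO wells, then concentration-response fitting.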
ATXN viability: viability counter-screen for ATXN expression inhibitors. S2 cells (HEK-293 line with an ATXN2-luciferase reporter) viability, CellTiter-Fluor protease fluorescence, 24 h. Potency, µM (top dose mostly 56.7 µM), hits mostly cytotoxic. 400,000 compounds, 0.49% hits; further: potency means the concentration at half of the fitted maximal effect; nearly all actives have a fitted effect of over 40% in size
HepG2 viability: counter-screen for TGF-b inhibitors: cytotoxicity in HepG2 cells. AID 588856. Potency, µM (top dose mostly 46.1 µM), inactives show at the highest dose activity change, negative = cytotoxicity, usual class: cytotoxic. HepG2 CAGA-GFP viability, ATP luminescence, 18 h. 410,000 compounds, 0.76% hits; further: potency means the concentration at half of the fitted maximal effect
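HepG2 CAGA-GFP cells (1000/well, DMEM with 1% FBS) received compound, then TGF-beta at 500 pg/mL final, and were incubated 18 hours at 37 degrees C. Viability was read by CellTiter-Glo luminescence. Media-only wells were set as complete cell-killing and DMSO as no toxicity.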
Active calls of the source: *; i = inactive; ? = inconclusive; / = no result shown; ! = not active in a repeat. An excerpt weighted towards active compounds, which were near 4.7% of everything screened. Unless noted, the call rests on the fitted dose curve; in most records, active means well fitted curve in the direction sought with a large enough effect; inconclusive means small, poorly fitted or top-dose-only effect, or another doubt; inactive means no such curve, though single readings can be large; an effect the other way counts as inactive or inconclusive.

SMILES	DRD3 agonist	D3 antag	ATXN2 expr inh	TGFb inhibitor	ATXN viability	HepG2 viability
CCOC(=O)c1c(C)n(C)c2ccc(OC)c(NC(=O)CN3CCSCC3)c12	0	-21	-22%	-16%	i	2%
CCN1CCN(C(c2cccc(F)c2)c2c(O)cc(C)n(Cc3ccco3)c2=O)CC1 (stereo unspecified)	9	/	/	23%	/	-1%
Cc1c(C(=O)NCc2ccc(Cl)cc2)sc2nc3n(c(=O)c12)CCCCC3	3	/	-12%	-15%	?	0%
COc1ccc(OC)c(NC2=NC3(CCCCC3)N=C(N)N2)c1	0	-55*	-1%	0%	i	0%
CCCCNC(=O)CSc1nc2cc3c(cc2c(=O)n1CCCCCC(=O)NCc1ccc(OC)cc1)OCO3	7	/	/	26%	/	2%
CN(C)CCCNC(=O)C[C@H]1C[C@H](C(=O)N2CCCCC2)[C@@]2(C)c3[nH]c4cc(-c5ccco5)ccc4c3CCN2C1=O	6	7	-21%	?	?	-86%
Cc1ccc(C)c(NC(=O)c2nc(Cl)ccc2Cl)c1	2	11	9%	-7%	?	-20%
NC(Cc1ccc(C(F)(F)F)cc1)c1csc(NC(=O)NCCc2ccccc2)n1 (stereo unspecified)	-5	10	?	14µM*	?	11µM*
COc1ccc(CN([C@H](CO)CC(C)C)S(=O)(=O)N(Cc2ccccc2)[C@H](CO)CC(C)C)cc1	14	33	?	?	/	11µM*!
CC(C)Oc1ccc(F)cc1-c1cc(C(=O)NCc2ccc(C(F)(F)F)cc2)[nH]n1	0	28	-18%	?	?	-35%
CCSc1nc2c(c(=O)[nH]c(=O)n2C)n1C/C=C(/C)Cl	0	1	2%	4%	i	7.1µM*
Cc1cccc(NC(=O)Cn2ncc3c4ccccc4n(Cc4ccccc4)c3c2=O)c1C	8	/	6%	-14%	i	-1%
CC(=O)CCS(=O)(=O)c1ccc(Oc2ccc(S(=O)(=O)CCC(C)=O)cc2)cc1	-3	8	26%	?	i	5.6µM*
CC(C)C[C@H]1CNC(=S)N1CC1CCN(CCCCc2ccccc2)CC1	-45	-91*	-3%	?	i	-28%
c1cncc(OC2CCN(Cc3ccc4c(c3)CN(Cc3ccc5c(c3)OCO5)CCO4)CC2)c1	/	/	/	/	i	/
COc1cccc(N2CC(NC(=O)c3cc4ccccc4o3)CC2=O)c1 (stereo unspecified)	-13	/	/	0%	/	-10%
COc1ccc(-c2c[n+](CC(=O)OC3CC(C)CCC3C(C)C)c3n2CCC3)cc1 (stereo unspecified)	-25	-12	?	20µM*	?	-31%
Cc1ccc(Cl)cc1-n1ncc2c(N3CCC(C)CC3)ncnc21	6	/	-12%	-25%	i	-53%
CCOc1cccc(C2C=C(c3ccc4c(c3)OCO4)NC(c3ccccc3F)N2)c1O (stereo unspecified)	/	/	/	?	/	-33%
CCCCN(CC)CCCNC(=O)c1ccc2c(c1)N(Cc1ccc(C)cc1)C(=O)c1ccccc1S2	-30	/	/	14µM*	/	11µM*
C=C(C)[C@H]1CC[C@]2(CO)CC[C@]3(C)[C@@H](CC[C@H]4[C@@]5(C)CC[C@@H](O)C(C)(C)[C@@H]5CC[C@@]43C)[C@H]12	/	/	/	/	i	/
COC(=O)c1cc(CN2CCN(c3ccccc3C)CC2)ccc1O	-63	-80*	-19%	-1%	i	-11%
CN(CC(=O)N1CCCc2c1c(=O)oc1ccc(O)cc21)Cc1ccccc1	-11	-68*	-5%	-3%	i	-30%
Cc1ccc(CNC(=O)CSc2ncc3c(n2)-c2ccc(Cl)cc2N(Cc2ccccc2)S3(=O)=O)cc1	-17	/	9%	-15%	i	-16%
O=[N+]([O-])c1ccc(/C=N/n2cnc3ccccc32)s1	-2	3	?	?	/	8.9µM*
C#CCOCCOCCOCCNc1nc(N2CCN(C(=O)CCCCCCCCCCNC(=O)[C@H](CCCCN)n3cc(CCCC(=O)O)nn3)CC2)nc(N2CCN(C(=O)CCCCCCCCCCNC(=O)[C@@H]([C@H](C)O)n3cc(C)nn3)CC2)n1	-5	9	3%	11µM*	i	-3%

Compound activity as filed in PubChem.
